The results in this text go back to PubChem BioAssay (NCATS).

Assay [1] addresses Lysosomal acid glucosylceramidase (Homo sapiens) (UniProt P04062). The assay can be described thus: Glucocerebrosidase-p2 (AID 348; in the data active = potency below about 10 µM; note: potency is the fitted concentration of half-maximal effect). The settings on record: purified GBA, blue fluorogenic substrate, 40 min. A digest of the protocol: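 Compounds titrated from 0.6 nM upwards against 0.2 nM enzyme in pH 5.9 citric acid/KH2PO4, taurocholate, tween-20; blue fluorogenic substrate 80 uM, 40 min room temperature, stopped and read Ex 365/Em 440 for AC50.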

The nature of assay [2]: AP1 Signaling Pathway (AID 357; active = well fitted curve in either direction with a large enough effect, not every such curve was filed as active;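 note: ME-180 reporter cells stimulated with EGF at its EC50 level; % is set by controls: 0 for no effect and ±100 for the full control effect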). The settings on record: ME-180 AP-1-bla reporter, EGF-induced, beta-lactamase ratio, 5 h; at 7.69 µM (top of the series) unless noted. A digest of the protocol: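 First, ME-180 AP-1-bla cells were cultured overnight at 37 °C in low-serum Opti-MEM. Next, titrated compounds with EC50 EGF were incubated 5 hours. Finally, CCF4 was added for 2.5 hours and the 460/530 nm ratio recorded.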

Assay [3] addresses Cytochrome P450 1A2 (Homo sapiens) (UniProt P05177). The experiment in a line: p450-cyp1a2 (AID 410; calls by dose curve; note: potency is the fitted concentration of half-maximal effect). The settings on record: recombinant CYP1A2, luciferin-ME demethylation, luminescence; series mostly up to 57 µM. A digest of the protocol: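 20nM CYP1A2 with 100uM Luciferin-ME (at Km) in 100mM KPO4; compound preincubated 10 min, NADPH regeneration added, 60 min at room temperature. Luciferin quantified by luminescence after detection reagent; normalized to 57 uM furafylline.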

A short description of assay [4]: NFAT Signaling Pathway (AID 444; active = well fitted curve in either direction with a large enough effect, not every such curve was filed as active;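 note: carbachol stimulus at about its EC50 of 1 µM final; % is set by controls: 0 for no effect and ±100 for the full control effect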). The settings on record: Jurkat NFAT-bla M1, carbachol, beta-lactamase ratio, 5 h; at 7.69 µM (top of the series) unless noted. The gist of the method:
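Jurkat cells with NFAT-driven β-lactamase reporter and co-expressed M1 receptor, stimulated with carbachol (final 1 uM, ~EC50), compound titration, 5 h at 37 °C. CCF4 loaded 1 h at RT; 460/530 nm ratio gave %activity and AC50.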

A short description of assay [5]: Stat Signaling Pathway (AID 446; active = well fitted curve in either direction with a large enough effect, not every such curve was filed as active;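 note: ME-180 cervical cancer cells given 40 pM IL-6 alongside compound; SIE-controlled beta-lactamase reporter measured as 460/530 nm FRET emission ratio; % is set by controls: 0 for no effect and ±100 for the full control effect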). The settings on record: ME-180 SIE beta-lactamase reporter, IL-6 stimulated, 5 h; series mostly up to 7.69 µM. A digest of the protocol: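 ME-180 cells carrying a SIE-driven beta-lactamase reporter are stimulated with 40 pM IL-6 for 5 h at 37C in the presence of compound. The 460/530 nm FRET substrate ratio is read after 2.5 h at RT. Data are normalised to 300 pM IL-6 and to 125 nM JAK inhibitor controls.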

Assay [6] has as its target Glucocorticoid receptor (Homo sapiens) (UniProt P04150). The assay can be described thus: GR-GFP Redistribution (AID 450;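 active = compounds whose dose series gives a full or clear partial fitted curve of increased nuclear translocation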; note: potency is the fitted concentration of half-maximal effect). The settings on record: U2OS GR-GFP nuclear translocation, laser cytometry, 2 h.
The target in assay [7] is Mitogen-activated protein kinase 10 (Mus musculus) (UniProt Q61831). The experiment in a line: JNK3 AlphaScreen Assay (AID 530; active = well fitted curve in either direction with a large enough effect, not every such curve was filed as active;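 note: kinase came from lysate of stimulated human HepG2 cells; signal reports phosphorylation of biotinylated GST-cJun 1-79 at Ser73 with 10 µM ATP; % is set by controls: 0 for no effect and ±100 for the full control effect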). The settings on record: JNK3 lysate, c-Jun phosphorylation; series mostly up to 57.1 µM. A digest of the protocol: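 Pre-activated (IL-1β/TNFα) JNK3 in HepG2 lysates phosphorylates biotin-GST-cJun(1-79), 10 uM ATP; anti-phospho-cJun(Ser73) AlphaScreen read at room temperature, pH 7.6 Tris buffer. Compounds pre-incubated 15 min as titrations.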

In assay [8] the target is Cytochrome P450 3A4 (Homo sapiens) (UniProt P08684). The experiment in a line: qHTS Assay for Activators of Cytochrome P450 3A4 (AID 885). Note: nearly all actives have a fitted effect of over 65% in size. The settings on record: recombinant CYP3A4, Luciferin-PPXE luminescence, 60 min; series mostly up to 57.1 µM. The gist of the method:
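Human CYP3A4 (20 nM) with Luciferin-PPXE at 25 uM (its KM) in 200 mM KPO4; 10 min compound preincubation, then NADPH regeneration and 60 min reaction at RT. Luciferin read by luminescence; normalized to 57 uM ketoconazole full inhibition.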

The target of assay [9] is Cytochrome P450 2C19 (Homo sapiens) (UniProt P33261). The assay can be described thus: qHTS Assay for Inhibitors and Substrates of Cytochrome P450 2C19 (AID 899). Note: potency is the fitted concentration of half-maximal effect; nearly all actives have a fitted effect of over 60% in size. The settings on record: recombinant CYP2C19, luciferin-H EGE luminescence; series mostly up to 57.1 µM. The gist of the method: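 Signal comes from luciferase acting on luciferin released by CYP2C19-mediated hydroxylation of Luciferin-H EGE, 10uM (KM). Assay mix: 5nM enzyme, 50mM KPO4; 60 min at 37C with NADPH regeneration. Data normalized against 57uM ketoconazole.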

Assay [10] addresses Dual specificity protein kinase CLK4 (Homo sapiens) (UniProt Q9HAZ1). The experiment in a line: qHTS Assay for Inhibitors of CDC-like Kinase 4 (Kinase-Glo Assay) (AID 1770). Note: nearly all actives have a fitted effect of over 65% in size. Note: potency is the fitted concentration of half-maximal effect. The settings on record: recombinant Clk4, Kinase-Glo ATP depletion luminescence; series mostly up to 66.7 µM. A digest of the protocol: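 Luminescent ATP-depletion read-out (Kinase-Glo) after 4.5 h room-temperature reaction of Clk4 (25 nM final) with RS peptide (100 uM) and ATP (1 uM), pH 7.5 Tris buffer with MgCl2 and DTT.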

Assay [11] has the same target. The experiment in a line: qHTS Assay for Inhibitors of CDC-like Kinase 4 (ADP-Glo Assay) (AID 1771). Note: nearly all actives have a fitted effect of over 70% in size. Note: potency is the fitted concentration of half-maximal effect. The settings on record: recombinant CLK4, ADP-Glo luminescence; series mostly up to 80 µM. The gist of the method: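 25 nM Clk4 with 100 uM RS repeat peptide and 1 uM ATP (final) in buffer with 2 mM MgCl2, 0.5 mM EGTA, 2.5 mM DTT, 0.01% Triton X-100; 1 h at room temperature; ADP-Glo luminescence for ADP formed.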

The target is the same in assay [12]. The experiment in a line: qHTS Assay for Inhibitors of CDC-like Kinase 4 (ADP-FP Assay) (AID 1795). Note: nearly all actives have a fitted effect of over 60% in size. Note: potency is the fitted concentration of half-maximal effect. The settings on record: Transcreener ADP fluorescence polarization; series mostly up to 50 µM. A digest of the protocol:
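Kinase activity was measured as ADP production using Transcreener orange tracer (4 nM) and ADP antibody (1 ug/mL) fluorescence polarization, with ADP calculated from a calibration curve. The 1 h reaction contained 6.25 nM Clk4, 1 uM ATP and 100 uM RS peptide at pH 7.5 with Mg2+.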

Assay [13] concerns the target Ubiquitin carboxyl-terminal hydrolase 1 (Homo sapiens) (UniProt O94782). The experiment in a line: Inhibitors of USP1/UAF1: Pilot qHTS (AID 504865).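 Note: rhodamine fluorescence freed from ubiquitin-rhodamine substrate followed over time; top concentration of the series differs between compounds; % is set by controls: 0 for no effect and ±100 for the full control effect; nearly all actives have a fitted effect of over 35% in size.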 The settings on record: purified USP1/UAF1, Ub-rhodamine cleavage fluorescence; series mostly up to 54.9 µM. The gist of the method:
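Deubiquitinase activity followed as kinetic rhodamine fluorescence release from 150 nM Ub-Rho. 1 nM USP1/UAF1 with compound, after 15 min room-temperature preincubation, in HEPES pH 7.8 buffer containing TCEP, EDTA, BSA and Tween-20.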

Assay [14] concerns the target Glucocorticoid receptor (Homo sapiens) (UniProt P04150). The assay can be described thus: GR-EFC Redistribution (AID 451; calls by dose curve; note: potency is the fitted concentration of half-maximal effect). The settings on record: CHO-K1 GR-EFC translocation, beta-gal luminescence, 2 h. A digest of the protocol:
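CHO-K1 cells expressing nuclear EA and GR-ED fragments of b-gal; compounds titrated up to 46 uM final, 2 h at 37 C. GR nuclear translocation read as complemented b-gal luminescence after 1 h RT detection.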

Assay [15] concerns the target 3',5'-cyclic-AMP phosphodiesterase 4B (Homo sapiens) (UniProt Q07343). The experiment in a line: qHTS Assay for Inhibitors of PDE-IV (AID 607; active = well fitted activation curve with a large enough effect in the main read-out, with a control signal flat, not every such curve was filed as active; note: % of control where 0% means no effect). The settings on record: HEK293 ACTOne CNG channel cells, membrane potential fluorescence; series mostly up to 22.9 µM. The gist of the method: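 HEK293 ACTOne cells with CNG channel (1000/well), endogenous PDE4; membrane potential dye, compounds up to 22.9 uM final. Fluorescence Ex 535/Em 590; RO 20-1724 (100 uM final) as reference.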

Assay [16] has as its target Cytochrome P450 3A4 (Homo sapiens) (UniProt P08684). The assay can be described thus: qHTS Assay for Inhibitors and Substrates of Cytochrome P450 3A4 (AID 884). Note: % is set by controls: 0 for no effect and ±100 for the full control effect; nearly all actives have a fitted effect of over 50% in size. The settings on record: recombinant CYP3A4, Luciferin-PPXE luminescence; series mostly up to 57.1 µM. A digest of the protocol: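 20 nM human CYP3A4 with 25 uM Luciferin-PPXE (at KM) in 200 mM KPO4, preincubated 10 min with compound; NADPH regeneration started a 60 min RT reaction. Luciferin detected by luminescence, normalized to 57 uM ketoconazole as full inhibition.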

Assay [17] is described as follows: NCATS anti-infectives library activity on HEK293 viability as a counter-qHTS vs the C. elegans viability qHTS (AID 1745854). The settings on record: HEK293 viability counter-screen; series mostly up to 41.8 µM. A digest of the protocol: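 HEK293 cells (1,500/well) exposed 24 hr at 37C to 1:5 titrations, up to 41.7 uM final; counter-screen to a C. elegans viability qHTS. Viability by CellTiter-Glo luminescence after 10 min at room temperature; digitonin as control.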

Values without a mark were called inactive. Inconclusive results are not listed. Activity calls are given as the source filed them. Unless noted, calls come from the whole dose curve; as a rule, active = well fitted curve in the direction sought with a large enough effect; inconclusive = small, poorly fitted or top-dose-only effect, or another doubt; inactive = no such curve, though single readings can be large; an effect the other way counts as inactive or inconclusive.

Sequence of Lysosomal acid glucosylceramidase (Homo sapiens) (P04062 whole entry, looked up): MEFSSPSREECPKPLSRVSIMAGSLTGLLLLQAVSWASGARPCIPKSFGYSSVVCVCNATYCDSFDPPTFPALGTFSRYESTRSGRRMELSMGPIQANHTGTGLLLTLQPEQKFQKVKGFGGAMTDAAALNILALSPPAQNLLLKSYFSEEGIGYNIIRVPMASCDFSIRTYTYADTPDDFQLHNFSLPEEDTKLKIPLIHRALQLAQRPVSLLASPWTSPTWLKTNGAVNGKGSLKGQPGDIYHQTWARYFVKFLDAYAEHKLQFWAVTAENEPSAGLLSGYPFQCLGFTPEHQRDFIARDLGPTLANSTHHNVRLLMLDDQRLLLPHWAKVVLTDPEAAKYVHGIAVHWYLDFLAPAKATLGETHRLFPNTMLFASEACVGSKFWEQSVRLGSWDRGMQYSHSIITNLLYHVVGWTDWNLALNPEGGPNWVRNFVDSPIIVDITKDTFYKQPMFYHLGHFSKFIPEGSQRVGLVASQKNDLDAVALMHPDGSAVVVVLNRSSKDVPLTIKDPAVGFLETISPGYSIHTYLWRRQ
Sequence of Glucocorticoid receptor (Homo sapiens) (P04150 whole entry, looked up, the tested form may be a part): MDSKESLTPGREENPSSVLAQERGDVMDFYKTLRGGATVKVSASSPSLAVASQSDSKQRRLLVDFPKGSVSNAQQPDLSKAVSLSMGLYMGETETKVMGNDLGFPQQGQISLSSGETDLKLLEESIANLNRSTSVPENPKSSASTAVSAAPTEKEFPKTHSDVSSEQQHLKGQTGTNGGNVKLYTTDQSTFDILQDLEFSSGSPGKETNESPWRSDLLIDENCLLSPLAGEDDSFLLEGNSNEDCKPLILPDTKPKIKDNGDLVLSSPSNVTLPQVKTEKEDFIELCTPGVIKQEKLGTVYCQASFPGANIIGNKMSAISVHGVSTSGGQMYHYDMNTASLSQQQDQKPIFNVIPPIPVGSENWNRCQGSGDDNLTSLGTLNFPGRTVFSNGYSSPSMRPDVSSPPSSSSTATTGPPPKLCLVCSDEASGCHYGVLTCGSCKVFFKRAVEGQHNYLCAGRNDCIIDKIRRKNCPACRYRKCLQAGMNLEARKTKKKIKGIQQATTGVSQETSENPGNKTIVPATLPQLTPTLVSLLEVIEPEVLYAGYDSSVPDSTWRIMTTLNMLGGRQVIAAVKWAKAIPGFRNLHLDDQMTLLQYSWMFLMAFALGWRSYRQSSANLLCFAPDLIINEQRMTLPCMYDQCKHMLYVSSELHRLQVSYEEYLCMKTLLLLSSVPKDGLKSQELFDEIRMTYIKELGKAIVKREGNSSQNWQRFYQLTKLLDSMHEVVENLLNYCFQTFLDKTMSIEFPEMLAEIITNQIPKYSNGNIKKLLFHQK
Sequence of Cytochrome P450 3A4 (Homo sapiens) (P08684 whole entry, looked up): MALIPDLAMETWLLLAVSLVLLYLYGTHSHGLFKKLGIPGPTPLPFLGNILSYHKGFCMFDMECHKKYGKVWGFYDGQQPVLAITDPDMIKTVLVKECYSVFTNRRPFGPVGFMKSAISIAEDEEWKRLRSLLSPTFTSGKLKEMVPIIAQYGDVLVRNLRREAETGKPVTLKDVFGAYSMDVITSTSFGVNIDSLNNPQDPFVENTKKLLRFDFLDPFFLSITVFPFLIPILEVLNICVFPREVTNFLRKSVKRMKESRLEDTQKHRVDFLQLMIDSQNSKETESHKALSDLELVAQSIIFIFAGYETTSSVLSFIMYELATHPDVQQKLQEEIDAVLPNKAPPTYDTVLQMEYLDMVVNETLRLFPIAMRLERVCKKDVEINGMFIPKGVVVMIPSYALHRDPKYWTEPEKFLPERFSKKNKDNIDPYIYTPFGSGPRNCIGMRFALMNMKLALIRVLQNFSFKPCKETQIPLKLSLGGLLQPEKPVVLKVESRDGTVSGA
Sequence of Dual specificity protein kinase CLK4 (Homo sapiens) (Q9HAZ1 whole entry, looked up): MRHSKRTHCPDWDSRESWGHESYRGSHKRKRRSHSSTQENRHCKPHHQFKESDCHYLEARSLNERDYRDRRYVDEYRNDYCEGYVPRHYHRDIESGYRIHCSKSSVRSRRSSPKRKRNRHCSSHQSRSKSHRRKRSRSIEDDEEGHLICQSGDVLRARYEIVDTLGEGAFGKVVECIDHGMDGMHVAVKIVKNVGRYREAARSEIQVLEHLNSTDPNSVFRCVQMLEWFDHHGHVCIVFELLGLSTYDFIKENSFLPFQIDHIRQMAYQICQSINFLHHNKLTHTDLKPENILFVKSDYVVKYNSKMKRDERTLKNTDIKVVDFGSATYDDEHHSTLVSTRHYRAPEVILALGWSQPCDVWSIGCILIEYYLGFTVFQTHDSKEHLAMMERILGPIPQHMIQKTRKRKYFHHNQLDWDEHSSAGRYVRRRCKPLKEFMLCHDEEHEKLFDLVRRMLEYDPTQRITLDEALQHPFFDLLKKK
Sequence of Ubiquitin carboxyl-terminal hydrolase 1 (Homo sapiens) (O94782 whole entry, looked up): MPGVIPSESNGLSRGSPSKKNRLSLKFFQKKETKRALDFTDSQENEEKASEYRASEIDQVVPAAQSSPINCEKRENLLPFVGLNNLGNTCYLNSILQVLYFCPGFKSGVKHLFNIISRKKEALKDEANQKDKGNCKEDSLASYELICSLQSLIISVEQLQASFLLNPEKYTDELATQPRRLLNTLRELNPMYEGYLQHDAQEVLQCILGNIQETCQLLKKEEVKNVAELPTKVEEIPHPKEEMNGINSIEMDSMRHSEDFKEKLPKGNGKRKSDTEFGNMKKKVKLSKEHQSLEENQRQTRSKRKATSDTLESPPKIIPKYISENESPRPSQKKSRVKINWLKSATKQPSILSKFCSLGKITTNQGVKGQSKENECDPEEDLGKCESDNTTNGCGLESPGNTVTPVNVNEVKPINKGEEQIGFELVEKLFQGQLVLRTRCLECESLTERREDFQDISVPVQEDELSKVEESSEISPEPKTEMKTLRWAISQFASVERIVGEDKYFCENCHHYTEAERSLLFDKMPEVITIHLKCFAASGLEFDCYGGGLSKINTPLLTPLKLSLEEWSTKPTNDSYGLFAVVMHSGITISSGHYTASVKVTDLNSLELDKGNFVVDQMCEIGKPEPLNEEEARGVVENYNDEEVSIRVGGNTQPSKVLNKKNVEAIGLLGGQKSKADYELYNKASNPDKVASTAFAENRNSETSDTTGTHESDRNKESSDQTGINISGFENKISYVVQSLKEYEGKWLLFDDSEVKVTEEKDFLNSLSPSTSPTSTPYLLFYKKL
Sequence of Cytochrome P450 1A2 (Homo sapiens) (P05177 whole entry, looked up): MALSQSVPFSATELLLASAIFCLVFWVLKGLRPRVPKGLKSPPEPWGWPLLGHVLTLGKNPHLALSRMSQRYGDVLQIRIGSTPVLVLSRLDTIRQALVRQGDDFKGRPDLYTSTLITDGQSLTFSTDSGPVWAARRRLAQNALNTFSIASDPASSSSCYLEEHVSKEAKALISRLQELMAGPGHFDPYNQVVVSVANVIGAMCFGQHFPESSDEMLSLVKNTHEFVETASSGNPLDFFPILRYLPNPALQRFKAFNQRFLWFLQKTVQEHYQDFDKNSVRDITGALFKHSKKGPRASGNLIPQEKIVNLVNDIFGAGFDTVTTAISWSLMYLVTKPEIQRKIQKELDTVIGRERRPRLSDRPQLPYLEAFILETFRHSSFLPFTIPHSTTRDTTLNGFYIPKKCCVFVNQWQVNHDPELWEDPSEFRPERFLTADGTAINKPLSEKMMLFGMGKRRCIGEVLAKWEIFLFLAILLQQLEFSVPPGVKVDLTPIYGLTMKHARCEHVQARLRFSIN
Sequence of 3',5'-cyclic-AMP phosphodiesterase 4B (Homo sapiens) (Q07343 whole entry, looked up): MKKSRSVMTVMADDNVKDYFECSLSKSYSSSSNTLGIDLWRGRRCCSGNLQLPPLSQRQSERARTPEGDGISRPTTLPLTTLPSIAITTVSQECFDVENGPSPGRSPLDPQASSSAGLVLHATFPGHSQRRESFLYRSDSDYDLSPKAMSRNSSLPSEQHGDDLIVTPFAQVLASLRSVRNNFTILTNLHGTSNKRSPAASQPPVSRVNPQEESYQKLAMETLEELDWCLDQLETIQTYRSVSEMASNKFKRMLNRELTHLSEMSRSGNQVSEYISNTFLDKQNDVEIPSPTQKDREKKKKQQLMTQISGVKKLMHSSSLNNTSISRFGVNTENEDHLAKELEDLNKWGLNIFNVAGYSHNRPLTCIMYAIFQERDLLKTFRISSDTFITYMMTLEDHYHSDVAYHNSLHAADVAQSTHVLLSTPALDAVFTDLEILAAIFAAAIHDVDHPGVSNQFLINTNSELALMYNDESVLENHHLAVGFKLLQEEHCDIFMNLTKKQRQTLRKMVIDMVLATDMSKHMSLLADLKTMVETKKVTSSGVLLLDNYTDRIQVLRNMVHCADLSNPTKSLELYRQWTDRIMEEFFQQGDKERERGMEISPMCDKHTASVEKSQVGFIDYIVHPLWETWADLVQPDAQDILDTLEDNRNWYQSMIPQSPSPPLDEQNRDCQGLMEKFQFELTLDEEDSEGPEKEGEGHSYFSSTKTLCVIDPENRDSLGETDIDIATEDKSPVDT
Sequence of Cytochrome P450 2C19 (Homo sapiens) (P33261 whole entry, looked up): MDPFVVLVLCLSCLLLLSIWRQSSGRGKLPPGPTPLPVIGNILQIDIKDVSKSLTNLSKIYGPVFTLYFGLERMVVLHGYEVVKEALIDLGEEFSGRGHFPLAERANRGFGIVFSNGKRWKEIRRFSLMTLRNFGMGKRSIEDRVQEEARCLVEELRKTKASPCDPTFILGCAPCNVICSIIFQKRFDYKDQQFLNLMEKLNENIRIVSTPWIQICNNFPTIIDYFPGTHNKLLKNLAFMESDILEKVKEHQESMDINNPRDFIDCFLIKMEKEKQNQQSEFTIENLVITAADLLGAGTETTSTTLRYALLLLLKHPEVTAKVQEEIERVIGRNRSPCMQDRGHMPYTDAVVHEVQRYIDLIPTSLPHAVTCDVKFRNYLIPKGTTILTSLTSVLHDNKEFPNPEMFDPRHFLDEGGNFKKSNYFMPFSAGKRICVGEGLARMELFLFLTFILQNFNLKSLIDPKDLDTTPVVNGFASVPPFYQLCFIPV

`CCNc1ncc2nc(CCc3ccccc3)c(=O)n(Cc3cccc(OC)c3)c2n1`: the Potency in assay [1] was more than 11.4 µM; in assay [3], 12.6 µM (active); in assay [6], more than 9.22 µM; in [9], 6.31 µM (active). In addition, the activity change, negative = inhibition in assay [2] was 16.5%; in assay [4], -6.29%. For the same compound, the compound was called inactive in assay [5] and in assay [8]. Also, the Potency result in assay [7], in [10], in assay [11], in assay [12] and in assay [13] was “inactive” each time.

Regarding `CCNc1ncc2ncc(=O)n(Cc3ccc(F)cc3)c2n1`, the Potency was more than 11.4 µM in assay [1]; 1 µM (active) in [3]; more than 46 µM in assay [14]; 7.94 µM (active) in assay [10]; 6.31 µM (active) in assay [11]; 11.2 µM (active) in assay [12]. Also, the activity change, negative = inhibition was -23.6% in assay [2] and 3% in [4]. Also, the Potency entry in assay [7], in assay [15] and in [13] was “inactive” throughout. Besides, the outcome in [8] was inactive.

For `CC12CCC(CC1=O)C2(C)C` (stereo not given), the Potency result in assay [7], in assay [16] and in [17] was “inactive” each time.

With `O=C1CC(c2ccccc2)Oc2ccccc21` (stereo not given), the Potency result in assay [16] and in [17] was “inactive” each time.

As for `O=C1O[C@H]2[C@H](OC(O)[C@@H]2O)[C@@H]1O` (stereo not given in full), in assay [17], the Potency entry is “inactive”.

Regarding `COc1ccccc1CNc1cc(-c2ccccc2CN(C)C)ncn1`, the Potency in assay [1] is more than 11.4 µM; in assay [6], more than 46 µM; in [14] it was more than 46 µM. In addition, in [2], the activity change, negative = inhibition is 4.71%. For the same compound, the Potency entry in assay [7], in assay [10], in [11], in assay [12] and in [13] was “inactive” in each case.

On to `Cn1cc(-c2nc3cnc(N4CCNCC4)nc3n(CCc3ccccc3)c2=O)c2ccccc21`, for which the Potency in assay [1] is more than 11.4 µM; in assay [3], 15.8 µM (active); in assay [6] it was more than 9.22 µM; in assay [9], 2 µM (active). For the same compound, the activity change, negative = inhibition in [4] was 91.4% [activator] (active). The Potency result in assay [15], in assay [10], in assay [11] and in [12] was “inactive” throughout. Besides, in assay [8], the outcome was inactive.

Regarding `COC(=O)N[C@H](C(=O)N1CCC[C@H]1c1ncc(-c2ccc3c(c2)O[C@@H](c2ccccc2)n2c-3cc3cc(-c4cnc([C@@H]5CCCN5C(=O)[C@@H](NC(=O)OC)C(C)C)[nH]4)ccc32)[nH]1)C(C)C`, in [17], the Potency entry is “inactive”.

Regarding `O=C(O)CCCCCCCCC(=O)O`, in assay [17], the Potency result was “inactive”.

Turning to `COc1ccc(Oc2ncc3nc(-c4ccc(F)cc4)c(=O)n(CCC#N)c3n2)cc1`, the figures for the Potency in assay [1], in [6] and in assay [14] were more than 11.4 µM, more than 9.22 µM and more than 46 µM, respectively. Besides, the activity change, negative = inhibition was -16.1% in assay [2] and 1.8% in assay [4]. In addition, the result in assay [5] was inactive. The Potency entry in assay [7], in [15], in assay [10], in assay [11], in [12] and in assay [13] was “inactive” in each case.

In the case of `CN1CCN(c2ncnc3ccc(-c4ccccc4C(F)(F)F)cc23)CC1`, the Potency in assay [1] is more than 11.4 µM; in assay [6] it was more than 46 µM; in [14] it was more than 46 µM. Further, the activity change, negative = inhibition in assay [4] is -19.6%. Also, in assay [5], the call was inactive. For the same compound, the Potency result in assay [7], in assay [15], in assay [10], in assay [11], in assay [12] and in assay [13] was “inactive” throughout.
